From ChEMBL document CHEMBL4513216, “Probing the Open Global Health Chemical Diversity Library for Multistage-Active Starting Points for Next-Generation Antimalarials” (ACS Infect Dis, 2020)
About 2,100 (3.2%) of roughly 65,000 compounds showed an effect of 50% or more. The median lay at about -52%. Only a selection was taken, and strong results are over-represented in it overall.

The compounds below were run on Plasmodium falciparum (assay: Screen against P. falciparum Asexual Blood Stage (ABS), at 5uM). Settings: tested at 5 uM.
Assay type: functional, Dd2

Compound	INHIBITION [%]
CS(=O)(=O)N1C[C@@H]2CC[C@H]1CN(Cc1ccncc1)C2	-82.5
c1cc(CN2CCOCC3(CCN(C4CCOCC4)C3)C2)ccn1 (stereo not given)	-38.5
CCc1nc(-c2ccc(C(=O)N3CCC4(CC3)OCCO4)cc2)no1	-52.5
CN(Cc1ccccc1)c1ncccc1CNC1CCC1	71.1
CSCc1cc(F)ccc1CNCc1cccc(O)c1	72.6
c1ccc(COC[C@@H]2CCC[C@@]23CNCCO3)nc1	48.6
N[C@H]1CN(CCCOc2ccccc2)C[C@@H]1C1CC1	86.8
Fc1ccc(Sc2ccccc2CNC2=NCCN2)cc1	80.4
Cc1nnc(NC(=O)CN2CCCC(c3ccn[nH]3)C2)s1 (stereo not given)	85.8
CCC(NCc1cccc(Cl)c1)c1ccccc1OCC(=O)NC (stereo not given)	82.8
O=C(Cc1ccsc1)N1CCN(CCOc2ccccc2)CC1	19.5
CCCN1C[C@@H]2CC[C@H]1CN(C(=O)Cc1c(C)[nH]c(CC)nc1=O)C2	-19.6
c1ccc(N2CCCC3(CCN(Cc4ccsc4)C3)C2)nc1 (stereo not given)	82.6
CCN(CC)C(=O)C1CCC2(CCNCC2)O1 (stereo not given)	-55.8
Cc1ccccc1CC(=O)N1C[C@@H](O)[C@H](N2CCN(C)CC2)C1	-87.9
Cc1sc2nc(CCN)nc(N3CC(N4CCCCC4)C3)c2c1C	81.6
CC(C)C(=O)N1CCCC2(CCCN2Cc2cccnc2)C1 (stereo not given)	-13.9
Cc1ccc(C(=O)N2C[C@H](N3CCOCC3)[C@@H]3OCCC[C@@H]32)cn1	-62.2
Cc1cccc(CN2C(=O)C[C@H]3[C@@H]2CCN3Cc2ccccn2)n1	-22.5
NC1(C(=O)NCC2CCCN(Cc3ccccc3F)C2)CCCC1 (stereo not given)	85.6
CC(C)(C)n1ncc2c1NC(=O)CSC2c1ccc2c(c1)OCCO2 (stereo not given)	-24.5
Cc1cc(C)nc(N2CCCC2c2cccnc2)n1 (stereo not given)	0.584
O=C(C1CC=CC1)N1CCC2(CC1)CNCCO2	-57.4
COCCn1cncc1CN1CCC(C(C)=O)(c2ccccc2)CC1	-20.6
CN1CCC(c2cncc(N(C)C)n2)CC1	-19

Compound	INHIBITION [%]
O=S1(=O)NCC2(CCNCC2)COc2ccccc21	-55.2
c1ccc(CN2CC[C@@H]3[C@@H](CO[C@@H]3CNc3ncccn3)C2)nc1	-169
CCNC(=O)CCC(=O)NC(C)Cc1ccccc1Br (stereo not given)	-67.5
CCc1noc(CC)c1CC(=O)N1CCN(C(C#N)C(C)C)CC1 (stereo not given)	-154
CCCN1CCN(Cc2nccn2CC)C(C)C1 (stereo not given)	-101
c1cc(CNCc2ccnc(N3CCCC3)c2)c2c(c1)OCCCO2	-20.5
CN(C)C(=O)C1OC2(CCNCC2)c2ccccc21 (stereo not given)	-73
CC(C)NC(=O)N1CCOC2(CCNCC2)C1	16.9
COc1ccccc1C1(CNCc2cccc(O)c2)CCOCC1	82.8
Cc1cc(N2CCCN(CCc3ccccc3)CC2)ccn1	87
CC1CCCCN1C(=O)c1coc(COc2cccc3cnccc23)n1 (stereo not given)	86.5
CN1CCCC(c2cncc(-c3cccc(C(F)(F)F)c3)n2)C1 (stereo not given)	77.3
Fc1cccnc1O[C@@H]1CC[C@H]2[C@H]1OCCN2Cc1nccs1	-91.9
CCn1cncc1CN1CCN(CC2(c3ccc(C)cc3)CC2)CC1	70
CC(C)S(=O)(=O)N1C[C@@H](c2ccccc2)[C@H]2[C@H]1CCCCCN2C	20.4
c1nc(N2CCOCC2)nc2c1COCC21CCN(CC2CC2)C1 (stereo not given)	-12.1
O=C1[C@H]2CN(Cc3ccncc3)C[C@H]2CN1c1ccsc1	-92.9
Cc1cccc(CNC2CC3(CCN(CCO)CC3)c3ccccc32)n1 (stereo not given)	78.6
Cc1cc(C(=O)N2CC[C@@H](N(C)C)[C@@H]2Cc2ccccc2)no1	74.4
CN1CCN(C[C@@H]2OC[C@H]3CN(Cc4ccncc4)CC[C@H]32)CC1	-51.3
Cc1nc(-c2ccc(F)c(F)c2)cc(C2CCNCC2)n1	84.1
Cc1ncsc1CN1C[C@@H](OCc2ccncc2)[C@H]2OCCC[C@H]21	-190
CCOCc1nc2c(c(N3CCN4CCCC4C3)n1)CCNCC2 (stereo not given)	-33.2
O=C(C1CC1)N1CC2(CCNCC2)C1	-76.2
C[C@@H]1CN(C2CCOC2)C[C@]12CCN(Cc1cccnc1)C2=O (stereo not given in full)	-45.9
